In the library only some 14% were active in any assay of this set; here they are far more common.
LmPK inh – qHTS Assay for Inhibitors of Leishmania Mexicana Pyruvate Kinase (LmPK); 290,000 tested, 0.37% active; purified LmPK, Kinase-Glo ATP luminescence, 1 h; Q27686; Potency, µM (doses to about 57.5 µM), hits mostly inhibitors; AID 1721, 2009
Target sequence (Q27686 whole entry, looked up): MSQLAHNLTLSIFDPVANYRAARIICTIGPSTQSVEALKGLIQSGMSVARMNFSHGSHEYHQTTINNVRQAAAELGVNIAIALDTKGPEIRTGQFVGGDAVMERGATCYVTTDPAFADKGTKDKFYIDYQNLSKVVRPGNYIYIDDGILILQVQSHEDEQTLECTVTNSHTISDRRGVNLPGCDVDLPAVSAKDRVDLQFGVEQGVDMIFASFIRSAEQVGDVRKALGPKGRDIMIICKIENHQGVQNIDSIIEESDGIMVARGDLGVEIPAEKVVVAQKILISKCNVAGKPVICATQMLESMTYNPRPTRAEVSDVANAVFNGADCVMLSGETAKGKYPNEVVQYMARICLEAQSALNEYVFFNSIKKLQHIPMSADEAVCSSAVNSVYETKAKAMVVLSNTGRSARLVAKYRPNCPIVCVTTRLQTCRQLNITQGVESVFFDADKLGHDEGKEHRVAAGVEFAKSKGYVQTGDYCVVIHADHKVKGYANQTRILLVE
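qHTS format; LmPK 0.1 nM; substrates PEP 0.5 mM and ADP 0.1 mM. One-hour room-temperature incubation, then coupled luciferase luminescence; 0.5 nM enzyme wells mark activation.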
CHX counter – Cycloheximide Counterscreen for Small Molecule Inhibitors of Shiga Toxin. cell reporter, cycloheximide protein synthesis inhibition counterscreen. 300,000 tested, 12% active. max response, %; in the data active = max response mostly above about 13%, no sharp cut-off; inactive = mostly below about 14%; note: read at 38.3 µM for the half of the compounds with a filed dose
Shiga toxin inh – A qHTS for Small Molecule Inhibitors of Shiga Toxin; 290,000 tested, 9.2% active; Vero cells, Shiga toxin protein synthesis inhibition reporter; inhibition, % at 38.7 µM; in the data active = inhibition mostly above about 28%, no sharp cut-off; inactive = mostly below about 43%
Giardia FBPA inh – qHTS Assay for Inhibitors of Fructose-1,6-bisphosphate Aldolase from Giardia Lamblia; A8B2U2; purified Giardia FBPA; Potency, µM (series often up to 59.6 µM), most hits filed as inhibitors; 290,000 tested, 0.71% active; AID 2451, 2010; note: nearly all actives have a fitted effect of over 55% in size
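40 nM FBPA preincubated 10 min at RT with compound (up to 57.5 uM final), then substrate plus GAPDH/TPI/NAD/arsenate coupling and diaphorase/resazurin added. Fluorescence read after 20 min at RT, 525/598 nm.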
NS1 function inh – qHTS Assay for Inhibitors of Influenza NS1 Protein Function | Potency, µM (doses to about 46.1 µM) | 270,000 tested, 0.4% active; calls by dose curve; note: actives are rising curves; nearly all actives have a fitted effect of over 50% in size
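Read-out: OD600 growth recovery of NS1-expressing budding yeast. Cells grown overnight at 30C in -URA glucose medium, washed, resuspended and diluted 1:100 in 2% galactose assay medium, pH 6.0. Same strain lacking NS1 served as positive control.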
Of the large screens only hits and unclear results are named; the others gave an inactive call. Unless noted, calls come from the whole dose curve; as a rule, active = well fitted curve in the direction sought with a large enough effect; inconclusive = small, poorly fitted or top-dose-only effect, or another doubt; inactive = no such curve, though single readings can be large; an effect the other way counts as inactive or inconclusive.

CCOC(=O)N1CCN(C(=O)c2cc3n(n2)C(C(F)(F)F)CC(c2ccc4c(c2)OCO4)N3)CC1 (stereo not drawn)	none
O=c1c2cc(Br)ccc2nc(-c2ccc(Cl)cc2)n1O	none
CN1C(=O)NC(=O)C2(Cc3ccccc3N3CCOCC32)C1=O (stereo not drawn)	none
Cc1ccccc1CN1CCN(C(=O)c2ccc(F)cc2)CC1	Giardia FBPA inh inconclusive
CCCCC/C=C\C[C@@H](O)/C=C/C=C\CCC(=O)O	none (no result: LmPK inh, CHX counter, Shiga toxin inh, NS1 function inh)
COc1ccc(-c2nc3ccccc3s2)cc1NC(=O)COc1cccc(C)c1	CHX counter 54, Shiga toxin inh 71 (no result: LmPK inh, Giardia FBPA inh, NS1 function inh)
C=CCNC(=S)Nc1cccc2ccccc12	Giardia FBPA inh 15.8µM
O=C(O)CSCC(=O)O	none (no result: LmPK inh, CHX counter, Shiga toxin inh, Giardia FBPA inh)
O=C(NC1CCCC1)C(c1cccs1)N(C(=O)c1ccco1)c1ccc2c(c1)OCCO2 (stereo not drawn)	CHX counter 15, Shiga toxin inh 52
Cn1cccc1C(=O)N/N=C/c1c(Cl)cccc1Cl	CHX counter 63, Shiga toxin inh 61
Cc1cc(NC(=O)C(C)Oc2ccc(Cl)cc2Cl)no1 (stereo not drawn)	none
COc1cc(SC)ccc1C(=O)NCCc1c[nH]c2ccccc12	CHX counter 27
COc1ccc(/C=C2\C(=O)OCc3cc(OC)c(OC)cc32)cc1OC	none
COCCNC(=O)C(c1ccc(F)cc1)N(C(=O)CCC(=O)Nc1nccs1)c1cccc(C)c1 (stereo not drawn)	none
COc1ccccc1/C=C/C=N/NC(=O)c1cc(-c2ccc(C)o2)[nH]n1	none
Cc1ccccc1NC(=O)c1c(F)c(F)c(F)c(F)c1F	none
O=c1c2ccccc2nc(/C=C/c2ccc([N+](=O)[O-])cc2)n1CCCO	none
CCCOC(=O)/C(C)=N\NC(=O)c1ccco1	CHX counter 64, Shiga toxin inh 154
CN(C)C(=O)N1CCCC(C(=O)NCCc2ccccc2)C1 (stereo not drawn)	CHX counter 26, Shiga toxin inh 95
CCn1c(CNC(=O)c2ccccc2F)cc2cc(C)ccc21	CHX counter 15
O=C(COc1ccccc1Cl)NCc1ccncc1	CHX counter 32
CCCn1c(NCc2cc(OC)ccc2OC)nc2ccccc21	CHX counter 26.6
CCc1c(C(=O)Nc2ccccc2C(N)=O)csc1C	CHX counter 31 (no result: Giardia FBPA inh)
Cc1cn(C2CC3OCC(NC(=O)C(Cc4ccccc4)NC(=O)OC(C)(C)C)C3O2)c(=O)[nH]c1=O (stereo not drawn)	none (no result: LmPK inh, NS1 function inh)
Cc1ccsc1/C=N/N1CCN(c2ccccc2)CC1	CHX counter 71, Shiga toxin inh 60
Cc1ccc(O)c(NC(=S)NC(=O)CC(C)C)c1	CHX counter 59.4, Shiga toxin inh 61.2
CC(=O)c1ccccc1OC(=O)COc1ccc([N+](=O)[O-])cc1	none
O=C(Nc1cccc(F)c1)C1CCCN(S(=O)(=O)c2cccc3cccnc23)C1 (stereo not drawn)	none (no result: Giardia FBPA inh)
CC(C)CC(=O)N1CCN(S(=O)(=O)c2ccc(Cl)cc2)CC1	none
Cc1ccc(NC(=O)Cn2c(=O)c(C)nc3ccccc32)cc1	none
O=C(CCCOc1cccc(Br)c1)NCCOc1ccccc1	none
O=C(Cn1cnc2ccccc2c1=O)Nc1ccc2c(c1)OCO2	CHX counter 56.0, Shiga toxin inh active
BrC(=C\c1ccccc1)/C=N/N1CCN(c2ccccc2)CC1	none
COc1ccc(C2C=C3CNS(=O)(=O)C3CC2OC(=O)c2ccc(Cl)cc2)cc1 (stereo not drawn)	none (no result: LmPK inh, NS1 function inh)
COc1ccc(CNC(=O)C/C(C)=N/NC(=O)C23CC4CC(CC(C4)C2)C3)cc1	CHX counter 29, Shiga toxin inh 53
COc1ccc(C2CC(c3cccs3)=NN2C(=O)CCl)cc1OC (stereo not drawn)	CHX counter 29, Shiga toxin inh 42
COc1cc(Cl)c(C)cc1NC(=O)Cc1cccs1	none
O=C(c1cccs1)N1CCc2ccccc21	LmPK inh inconclusive, CHX counter 53.7, Shiga toxin inh 70.2
CCC(C)NC(=O)c1cc(-c2ccccc2O)on1 (stereo not drawn)	CHX counter 52.1, Shiga toxin inh 84.4
COc1ccc2nc(N3C(=O)/C(=C/c4ccc(Cl)cc4)NC3=S)sc2c1	none
Cc1ccc2nc(C)cc(C(=O)N3CCCC(N4CCN(c5ccccc5C)CC4)C3)c2c1 (stereo not drawn)	none
CCOC(=O)c1ccc(NC(=O)C2COc3ccccc3O2)cc1 (stereo not drawn)	none (no result: Shiga toxin inh)
O=C(Nc1cccc(O)c1)c1ccc([N+](=O)[O-])cc1Cl	CHX counter 32, Shiga toxin inh 61 (no result: NS1 function inh)
